Reference: PubChem BioAssay
Results filed as inconclusive are left out. Activity calls are given as the source filed them.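 Rule for the calls, unless noted: active = normalized viability below 100% at a tested concentration; inactive = the rest.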

Columns and labels:
[1] = growth inhibition of DIPG glioma cells, dose response, cell-based, SU-DIPG-XVII, MIPE5.0, CellTiter-Glo, qHTS (AID 1347060; cut-off not given, nearly all actives have AC50 up to about 26 µM;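 for AC50: cells exposed to compound for 48 hours before viability readout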); conditions: SU-DIPG-XVII viability, CellTiter-Glo ATP luminescence
[2] = growth inhibition of DIPG glioma cells, dose response, cell-based, SU-DIPG-XIII, MIPE5.0, CellTiter-Glo, qHTS (AID 1347064; cut-off not given, nearly all actives have AC50 up to about 23 µM;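 for AC50: cells exposed to compound for 48 hours before the viability read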); conditions: SU-DIPG-XIII viability, CellTiter-Glo ATP luminescence
[3] = viability loss in pontine glioma line – cell-based, SU-DIPG-XXV, MIPE5.0, CellTiter-Glo, qHTS, dose response (AID 1347065; cut-off not given, nearly all actives have AC50 up to about 26 µM;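 note: cells exposed to compound for 48 hours before ATP readout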); conditions: CellTiter-Glo ATP luminescence
[4] = JHH-DIPG-1 glioma cell viability, MIPE5.0 library, CellTiter-Glo luminescence, qHTS (AID 1347067; cut-off not given, nearly all actives have AC50 up to about 26 µM;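 note: cells exposed to compound for 48 hours before readout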); conditions: JHH-DIPG-1 glioma viability, CellTiter-Glo ATP luminescence
[5] = SU-DIPG-XXV glioma cell viability, MIPE5.0 library, qHTS (AID 1347068; cut-off not given, nearly all actives have IC50 up to about 30 µM;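 for IC50: cells exposed to compound for 48 hours before viability readout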)
[6] = sensitizers of A549 cells to miR-34 induction, primary screen, imaging, A549 dox-inducible miR-34, nuclei and caspase counts (AID 1347080;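 active = compounds whose cell count with miR-34 switched on is under 0.7 times the count with it off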); conditions: A549 miR-34 inducible, Hoechst nuclei count, 48 h
[7] = survival rescue of mitochondrial mutant cells in low glucose, primary screen, MELAS cybrids, Rieske KO mouse fibroblasts, CellTiter-Glo (AID 1508586;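 active = mean z-score across replicates of 1.96 or higher in either the MELAS or the Rieske mutant cell line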;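 note: z relative to plate mean and SD of compound and empty wells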)
[8] = ovarian cancer cell viability with rucaparib, profiling panel, oncology-focused library, rucaparib conditional (AID 1508598); conditions: patient-derived ovarian cancer cells, CellTiter-Glo viability, 144 h, stronger effect = lower value
[9] = LFS_MB_P medulloblastoma growth inhibition, cell-based, chromothripsis tumors, cisplatin or BGB combos (AID 1671449; in the data active = inhibition above about 80%;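 note: cells exposed for 96 hours; 0% = vehicle DMSO and 100% = killing by high DMSO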); conditions: LFS_MB_P medulloblastoma cells
[10] = HDN33 neuroblastoma growth inhibition, cell-based, chromothripsis tumors, cisplatin or BGB combos (AID 1671450; in the data active = inhibition above about 80%;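 note: cells exposed to compound for four days; 0% = vehicle DMSO and 100% = cell killing by high DMSO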); conditions: HDN33 neuroblastoma cells, stronger effect = higher value
[11] = ICB984 medulloblastoma cell growth inhibition, synergistic combos for chromothripsis tumors, cisplatin or BGB combos (AID 1671451; call rule not given here;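 note: cells exposed for 96 hours before readout; 0% = vehicle DMSO and 100% = killing by high DMSO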); conditions: ICB984 medulloblastoma cells, drug combinations, stronger effect = higher value
[12] = LFS_MB_1R medulloblastoma cell growth inhibition, synergistic combos for chromothripsis tumors, cisplatin or BGB combos (AID 1671452; in the data active = inhibition above about 80%;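 note: cells exposed for 96 hours before readout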); conditions: LFS_MB_1R medulloblastoma cells, stronger effect = higher value
[13] = HTB85 osteosarcoma cell growth inhibition, synergistic combos for chromothripsis tumors, BGB or cisplatin IC20 combos (AID 1671453; in the data active = inhibition above about 80%;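 note: cells exposed for 96 hours before readout; 0% = vehicle DMSO and 100% = high DMSO killing control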); conditions: HTB85 osteosarcoma cells, drug combinations, stronger effect = higher value
[14] = CRL2098 osteosarcoma cell growth inhibition, synergistic combos for chromothripsis tumors, BGB or cisplatin IC20 combos (AID 1671454; in the data active = inhibition above about 80%;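 note: cells exposed for 96 h before readout; 0% = vehicle DMSO and 100% = killing by high DMSO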); conditions: CRL2098 osteosarcoma cells, drug combinations, stronger effect = higher value
[15] = HD-MB03 medulloblastoma cell growth inhibition, synergistic combos for chromothripsis tumors, BGB or cisplatin IC20 combos (AID 1671455; in the data active = inhibition above about 83%;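 note: 0% = vehicle DMSO and 100% = high DMSO as cytotoxic control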); conditions: HD-MB03 medulloblastoma cells, stronger effect = higher value
[16] = UWB1.289 ovarian carcinoma cell growth inhibition, synergistic combos for chromothripsis tumors, BGB or cisplatin combos (AID 1671456; in the data active = inhibition above about 80%;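 note: cells exposed to compound for four days; 0% = vehicle DMSO and 100% = killing by high DMSO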); conditions: UWB1.289 ovarian carcinoma cells, stronger effect = higher value
[17] = MDA-MB-436 breast carcinoma cell growth inhibition, synergistic combos for chromothripsis tumors, BGB or cisplatin combos (AID 1671458; call rule not given here;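 note: cells exposed for 96 hours; 0% = vehicle DMSO and 100% = killing by high DMSO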); conditions: MDA-MB-436 breast carcinoma growth inhibition, drug combinations, stronger effect = higher value
[18] = growth inhibition of BT084 medulloblastoma cells, cell-based, ICGC_MB145, cisplatin and BGB IC40 combos (AID 1671461; in the data active = inhibition above about 80%;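 note: cells exposed to drugs for 96 hours; 0% = vehicle DMSO and 100% = high DMSO full killing control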); conditions: drug combinations, stronger effect = higher value
[19] = growth inhibition of RCMB18 medulloblastoma cells, cell-based, cisplatin and BGB IC40 combos (AID 1671462; in the data active = inhibition above about 80%;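 note: cells exposed to compound for four days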); conditions: stronger effect = higher value
[20] = growth inhibition of CRL1545 osteosarcoma cells, cell-based, cisplatin and BGB IC20 combos (AID 1671464; in the data active = inhibition above about 80%;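 note: cells exposed to compound for 96 hours before readout; 0% = vehicle DMSO and 100% = high DMSO killing control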); conditions: stronger effect = higher value
[21] = stronger effect = lower value, cell number ratio, induced over uninduced
[22] = measured here: relative caspase fold change +Dox/-Dox
[23] = measured here: total cells with miR-34 induction, stronger effect = lower value
[24] = measured here: total cells without miR-34 induction
[25] = MELAS cybrid survival, CellTiter-Glo 48 h, stronger effect = higher value
[26] = Rieske KO mouse fibroblast survival, CellTiter-Glo 72 h
[27] = measured here: combination with BGB IC40, at 0.05 µM
[28] = measured here: with BGB IC20 combination, at 0.5 µM
[29] = measured here: with cisplatin IC20 combination, at 0.5 µM
[30] = measured here: combination with cisplatin, at 0.5 µM

C=CC(=O)Nc1cc(Nc2nccc(-c3cn(C)c4ccccc34)n2)c(OC)cc1N(C)CCN(C)C
AC50 [1]: 2.95 µM (active)
AC50 [2]: 7.42 µM (active)
AC50 [3]: 3.72 µM (active)
AC50 [4]: 2.63 µM (active)
IC50 [5]: 9.34 µM (active)
fold change [6, 21]: 0.975 (inactive)
fold change [6, 22]: 0.432
cell count [6, 23]: 2760
cell count [6, 24]: 2830
z-score [7, 25]: -0.292 (inactive)
z-score [7, 26]: 1.23
viability ([8]; at 0.000305 µM, OCI-C5x cells, with rucaparib 10 µM, 100% = cells with rucaparib alone): 110% (inactive)
viability ([8]; at 0.000305 µM, OCI-C5x cells, without rucaparib): 114% (inactive)
viability ([8]; at 0.000305 µM, OCI-P5x cells, with rucaparib 20 µM, 100% = cells with rucaparib alone): 95.5% (active)
viability ([8]; at 0.000305 µM, OCI-P5x cells, without rucaparib): 94.3% (active)
viability ([8]; at 0.00122 µM, OCI-C5x cells, with rucaparib 10 µM, 100% = cells with rucaparib alone): 106% (inactive)
viability ([8]; at 0.00122 µM, OCI-C5x cells, without rucaparib): 108% (inactive)
viability ([8]; at 0.00122 µM, OCI-P5x cells, with rucaparib 20 µM, 100% = cells with rucaparib alone): 103% (inactive)
viability ([8]; at 0.00122 µM, OCI-P5x cells, without rucaparib): 103% (inactive)
viability ([8]; at 0.00488 µM, OCI-C5x cells, with rucaparib 10 µM, 100% = cells with rucaparib alone): 120% (inactive)
viability ([8]; at 0.00488 µM, OCI-C5x cells, without rucaparib): 120% (inactive)
viability ([8]; at 0.00488 µM, OCI-P5x cells, with rucaparib 20 µM, 100% = cells with rucaparib alone): 103% (inactive)
viability ([8]; at 0.00488 µM, OCI-P5x cells, without rucaparib): 106% (inactive)
viability ([8]; at 0.0195 µM, OCI-C5x cells, with rucaparib 10 µM, 100% = cells with rucaparib alone): 127% (inactive)
viability ([8]; at 0.0195 µM, OCI-C5x cells, without rucaparib): 118% (inactive)
viability ([8]; at 0.0195 µM, OCI-P5x cells, with rucaparib 20 µM, 100% = cells with rucaparib alone): 108% (inactive)
viability ([8]; at 0.0195 µM, OCI-P5x cells, without rucaparib): 106% (inactive)
viability ([8]; at 0.0781 µM, OCI-C5x cells, with rucaparib 10 µM, 100% = cells with rucaparib alone): 133% (inactive)
viability ([8]; at 0.0781 µM, OCI-C5x cells, without rucaparib): 132% (inactive)
viability ([8]; at 0.0781 µM, OCI-P5x cells, with rucaparib 20 µM, 100% = cells with rucaparib alone): 105% (inactive)
viability ([8]; at 0.0781 µM, OCI-P5x cells, without rucaparib): 107% (inactive)
viability ([8]; at 0.313 µM, OCI-C5x cells, with rucaparib 10 µM, 100% = cells with rucaparib alone): 158% (inactive)
viability ([8]; at 0.313 µM, OCI-C5x cells, without rucaparib): 170% (inactive)
viability ([8]; at 0.313 µM, OCI-P5x cells, with rucaparib 20 µM, 100% = cells with rucaparib alone): 108% (inactive)
viability ([8]; at 0.313 µM, OCI-P5x cells, without rucaparib): 108% (inactive)
viability ([8]; at 1.25 µM, OCI-C5x cells, with rucaparib 10 µM, 100% = cells with rucaparib alone): 147% (inactive)
viability ([8]; at 1.25 µM, OCI-C5x cells, without rucaparib): 173% (inactive)
viability ([8]; at 1.25 µM, OCI-P5x cells, with rucaparib 20 µM, 100% = cells with rucaparib alone): 91.6% (active)
viability ([8]; at 1.25 µM, OCI-P5x cells, without rucaparib): 91.7% (active)
viability ([8]; at 5 µM, OCI-C5x cells, with rucaparib 10 µM, 100% = cells with rucaparib alone): 2.67% (active)
viability ([8]; at 5 µM, OCI-C5x cells, without rucaparib): 3.48% (active)
viability ([8]; at 5 µM, OCI-P5x cells, with rucaparib 20 µM, 100% = cells with rucaparib alone): 8.99% (active)
viability ([8]; at 5 µM, OCI-P5x cells, without rucaparib): 78.5% (active)

N=C1CCCN1Cc1[nH]c(=O)[nH]c(=O)c1Cl
outcome [1]: inactive
outcome [2]: inactive
outcome [3]: inactive
outcome [4]: inactive
outcome [5]: inactive
inhibition ([9]; at 0.5 µM, stronger effect = higher value): -20% (inactive)
inhibition ([9]; measured here: combination with BGB IC20, at 0.005 µM): 7.99%
inhibition ([9]; measured here: combination with BGB IC40, at 0.005 µM): -21.4%
inhibition [9, 27]: -6.35%
inhibition ([9]; measured here: combination with cisplatin, at 0.5 µM, stronger effect = higher value): -51.5%
inhibition ([9]; measured here: combination with cisplatin, at 5 µM, stronger effect = higher value): 0.237%
inhibition ([10]; BGB combo, at 5 µM): -2.48%
inhibition ([10]; at 0.5 µM): 2.44% (inactive)
inhibition ([10]; cisplatin combo, at 5 µM): 22.1%
inhibition [10, 28]: 3.45%
inhibition [10, 29]: 3.39%
inhibition ([10]; single agent, at 5 µM): -10.2%
inhibition ([11]; BGB IC20 combo, at 0.005 µM): 12.8%
inhibition ([11]; BGB IC40 combo, at 0.005 µM): -11.6%
inhibition ([11]; BGB IC40 combo, at 0.05 µM): -8.96%
inhibition ([11]; at 0.5 µM): -1.56% (inactive)
inhibition ([11]; cisplatin combo, at 0.05 µM): -12%
inhibition ([11]; cisplatin combo, at 0.5 µM): 11.2%
inhibition ([11]; cisplatin combo, at 5 µM): -26.7%
inhibition ([11]; measured here: 5 uM single agent, at 5 µM): -22.7%
inhibition ([12]; at 0.5 µM): -12.8% (inactive)
inhibition [12, 27]: 8.6%
inhibition [12, 30]: -12.6%
inhibition ([12]; measured here: combination with cisplatin, at 5 µM): -5.77%
inhibition ([13]; at 0.5 µM): 8.24% (inactive)
inhibition ([13]; measured here: with BGB IC20, at 0.5 µM): 11.6%
inhibition ([13]; measured here: with BGB IC20, at 5 µM): 59.6%
inhibition ([13]; measured here: with cisplatin IC20, at 0.5 µM): -6.26%
inhibition ([13]; measured here: with cisplatin IC20, at 5 µM): -29%
inhibition ([13]; single agent, at 5 µM): -1.22%
inhibition ([14]; at 0.5 µM): 2.27% (inactive)
inhibition ([14]; measured here: combination with BGB at IC20, at 0.5 µM): 3.71%
inhibition ([14]; measured here: combination with cisplatin at IC20, at 0.5 µM): 0.594%
inhibition ([15]; at 0.5 µM): -9.24% (inactive)
inhibition ([15]; measured here: combo with BGB at IC20, at 0.5 µM): -10.8%
inhibition ([15]; measured here: combo with cisplatin at IC20, at 0.5 µM): -6.6%
inhibition ([16]; at 0.5 µM): 19.4% (inactive)
inhibition ([16]; measured here: inhibition with BGB combination, at 0.05 µM): -16.6%
inhibition ([16]; measured here: inhibition with cisplatin combination, at 0.05 µM): -2.8%
inhibition ([17]; at 0.5 µM): -5.08% (inactive)
inhibition ([17]; measured here: BGB combination, at 0.5 µM): 3%
inhibition ([17]; measured here: BGB combination, at 5 µM): -6.4%
inhibition ([17]; measured here: cisplatin combination, at 0.5 µM): -14.7%
inhibition ([17]; measured here: cisplatin combination, at 5 µM): -27%
inhibition ([18]; at 0.5 µM): -23.1% (inactive)
inhibition ([18]; cisplatin combination, at 0.5 µM): -17.8%
inhibition ([18]; cisplatin combination, at 5 µM): -5.35%
inhibition ([18]; measured here: BGB IC40 combination 0.05 uM, at 0.05 µM): -15.9%
inhibition ([18]; single agent, at 5 µM): -9.51%
inhibition ([19]; at 0.5 µM): 3.14% (inactive)
inhibition ([19]; cisplatin combo, at 5 µM): -11.8%
inhibition ([19]; measured here: BGB IC40 combination, at 0.05 µM): 22%
inhibition [19, 30]: 1.1%
inhibition ([19]; single agent, at 5 µM): -5.54%
inhibition ([20]; at 0.5 µM): 26.4% (inactive)
inhibition [20, 28]: 22.4%
inhibition [20, 29]: 26.7%
inhibition ([20]; single agent, at 0.05 µM): 12.9%
inhibition ([20]; single agent, at 5 µM): 25.1%

Nc1cc(C(F)(F)F)c(-c2nc(N3CCOCC3)nc(N3CCOCC3)n2)cn1
AC50 [1]: 2.35 µM (active)
AC50 [2]: 3.72 µM (active)
AC50 [3]: 0.742 µM (active)
AC50 [4]: 2.35 µM (active)
IC50 [5]: 1.86 µM (active)

COc1nc(N)nc2c1ncn2C1OC(CO)C(O)C1O (centres undefined)
outcome [1]: inactive
outcome [2]: inactive
outcome [3]: inactive
outcome [4]: inactive
outcome [5]: inactive
fold change [6, 21]: 0.895 (inactive)
fold change [6, 22]: 0.879
cell count [6, 23]: 6660
cell count [6, 24]: 7440
z-score [7, 25]: -0.422 (inactive)
z-score [7, 26]: -0.253

c1ccc(Cn2c(-c3ccc(OCC(C4CCNCC4)n4c(-c5ccccc5)nc5ccccc54)cc3)nc3ccccc32)cc1 (centres undefined)
AC50 [1]: 18.6 µM (active)
AC50 [2]: 20.9 µM (active)
AC50 [3]: 13.2 µM (active)
AC50 [4]: 16.6 µM (active)
IC50 [5]: 23.5 µM (active)
fold change [6, 21]: 1.11 (inactive)
fold change [6, 22]: 0.359
cell count [6, 23]: 5600
cell count [6, 24]: 5040
z-score [7, 25]: -0.583 (inactive)
z-score [7, 26]: -1.33
